# From ChEMBL document CHEMBL1201862, “PubChem BioAssay data set” (2004)
# Potency and affinity values are given separately.
# Assay: A High Throughput Confirmatory Assay used to Identify Novel Compounds that Inhibit Mycobacterium Tuberculosis in the absence of Glycerol using Purified and Synthesized Compounds (4).
# Assay type: functional; call rule not given here
structure (smiles),measurement,value
Cc1cc(Br)ccc1NC(=O)c1cnc(N2CCN(c3ccccn3)CC2)c2ccccc12,IC90,> 51.1 µM (active)
